Screen size: about 290,000 compounds; about 3,000 (1%) were called active. The list comes from a sample in which actives are over-represented; it also holds similar structures and randomly drawn compounds. Unmarked numbers belong to inactive results. No stated cut-off is given here; in the data, active means inhibition mostly above about 36% (no sharp cut-off); inactive means mostly below about 34%.

Usually inhibition stands for the relative decrease from the control value, in per cent.

The assay in a line: NOD1 signaling inhibitors, primary screen, cell-based, luminescence, uHTS (AID 1578).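 Further: HEK-293T reporter cells stimulated with the NOD1 agonist gamma-tri-DAP.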 Conditions: NOD1-driven NF-kB luciferase reporter cells, at 4 µM, active compounds read high. In general terms: A reporter such as luciferase makes a cellular process visible.
On to `CCOC(=O)CSc1nc(-c2ccccc2)nc2ccc(F)cc12`, for which the inhibition was -21.7%.
Consider `CS(=O)(=O)N(CC(=O)N1CCCCC1)C1CCCCC1`, for which the inhibition is 9.1%.
Next, `Cc1ccc(/C=N/NC(=S)N2CCOCC2)cc1`: 39.7%; `CCC(CCC(=O)Nc1nncs1)C(=O)O` (stereo not drawn): 0.6%.
The result for `COc1ccc(C(=O)N2CCC(C(=O)c3c(C)cc(C)cc3C)CC2)cc1` reads -8.8%.
For the molecule `CC(C)Oc1ccc(C(CC(=O)O)NC(=O)C2CCCCC2)cc1` (stereo not drawn), the inhibition is -11.6%.
The result for `Cc1cccc(NC(=O)Cc2c(F)cccc2Cl)n1` reads -46.6%.
Turning to `O=C(/C=C/c1cccc(C(F)(F)F)c1)Nc1cccc(C(F)(F)F)c1`, the inhibition was 75.5% (active).
With `Cc1cc(N)c2ccccc2n1`, the inhibition is -45.9%.
The result for `Cn1nnc(NC(=O)c2ccc([N+](=O)[O-])cc2Cl)n1` reads 11.3%; that for `C/C(=N\N=C(/N)SC1CC(=O)N(c2ccc(Br)cc2)C1=O)c1cccs1` (stereo not drawn), 87.7% (active); that for `COc1ccc(OC)c(/C=N\NC(=O)c2c(C)nc3cc(C)ccn23)c1`, -8.5%.
For `Cc1ccc(N(CC(=O)Nc2ccc3c(c2)OCCO3)S(C)(=O)=O)cc1`, the inhibition is -32.2%.
Next, `Cc1cc(N/N=C/c2cccc(Cl)c2)nc(-n2nc(C)cc2C)n1`: -0.3%; `CCOc1ccc(NC(=S)NC(C)c2cccs2)cc1` (stereo not drawn): -21.7%; `O=C(CSc1ncccn1)Nc1ncc(C(F)(F)F)cc1Cl`: -20.5%.
The result for `Cc1ccc(S(=O)(=O)N2CCN=C2SCc2ccccc2)cc1` reads -1.7%.
Next, `Cc1cc2oc(=O)cc(Cn3ccnc3)c2cc1Cl`: 0.9%; `Cc1ccc(C(=O)CSc2nc(-c3ccccc3)cc(=O)[nH]2)cc1`: 64.8% (active); `CCOC(=O)C1CCN(C(=O)Cn2cccc2C(=O)c2ccccc2)CC1`: -13.4%.
For the molecule `O=C(O)C(Cc1ccccc1)N1C(=O)/C(=C/c2cccs2)SC1=S` (stereo not drawn), the inhibition is 3%.
The result for `Cc1c(CCC(=O)NCCC(=O)O)c(=O)oc2cc3occ(-c4ccccc4)c3cc12` reads -7.4%.
Next, `COc1ccc(C(=O)NC(=S)N(C)Cc2ccccc2)cc1Br`: 45% (active); `CC1CCCN1CC#CC(O)(c1ccccc1)c1ccccc1` (stereo not drawn): 0.2%.
Next, `CCOC(=O)c1c(O)c(O)c(C(=O)OCC)n1-c1ccccc1`: -8.7%.
For the molecule `COc1ccc(C(=O)NC2CCN(CC(=O)NCc3ccccc3F)CC2)cc1`, the inhibition was -30.3%.
On to `CCN(CC)Cc1c(O)ccc2c([N+](=O)[O-])c(C)n(-c3ccc(OC)cc3)c12`, for which the inhibition is -5.7%.
Next, `CC(C)(C)c1ccc(-c2noc(-c3ccno3)n2)cc1`: -6.3%.
`O=C(COn1nnc2ccc(C(F)(F)F)cc21)Nc1c(Cl)cccc1Cl`: the inhibition is -17.9%.
The result for `CCc1cc(=O)oc2cc(OC(C)=O)cc(OC(C)=O)c12` reads 41.8% (active); that for `Oc1ccc(-c2cn3ccccc3n2)cc1O`, 1.7%; that for `Cc1nn(-c2ccccc2Cl)c(Cl)c1/C=N/Nc1cccc(C(=O)O)c1`, 19.9%.
Next, `O=C(N/N=C/c1ccccc1Br)C1CC1`: -25.3%; `Cc1c(NC(=O)c2ccc(N(Cc3ccccc3)S(C)(=O)=O)cc2)c(=O)n(-c2ccccc2)n1C`: -26.8%; `CN1/C(=C\C(=S)NC(=O)c2ccccc2Cl)C(C)(C)c2ccccc21`: -48.3%.
Next, `CSCCC(NC(=O)C1CCC(C)CC1)C(=O)N1CCN(c2ccccn2)CC1` (stereo not drawn): 4.8%; `NC(=O)c1nn(-c2ccc(Oc3ccccc3)cc2)c(=O)cc1O`: -23.2%.
`Cc1nn(CCc2nn[nH]n2)c2nc(C(F)(F)F)cc(C(F)(F)F)c12`: the inhibition is -7.9%.
For the molecule `Cc1cccc(N2CCN(C(=O)NC3CCCCC3)CC2)c1C`, the inhibition is -19.6%.
With `Nc1cc(-c2ccc(Br)cc2)nn1Cc1ccccc1`, the inhibition was 46.7% (active).
For `CC(C)(C(=O)N[C@H](CO)c1ccccc1)C(=O)N[C@H](CO)c1ccccc1`, the inhibition was 95% (active).
The result for `CN(Cc1ccccc1)c1nc(N)c([N+](=O)[O-])c(Nc2cccc(F)c2)n1` reads -10.7%; that for `COCCOC(=O)C1=C(C)Nc2cc(=O)[nH]c(=O)n2C1c1cccc([N+](=O)[O-])c1` (stereo not drawn), 5%; that for `COC(=O)C1C(=O)c2c(n[nH]c2C)CC1(C)C` (stereo not drawn), -14.2%.
Consider `O=C(NCc1nc(-c2ccc(C(F)(F)F)cc2)no1)Nc1ccc(F)cc1F`, for which the inhibition was 3.8%.
Turning to `CCOc1cccc(-c2nnc3sc(-c4ccc(C)cc4)nn23)c1`, the inhibition is -0.8%.
Next, `CCOC(=O)CNc1cccc(C(F)(F)F)c1`: -35.5%; `O=c1[nH][nH]c(C(F)(F)F)c1C=NCc1cccc(Cl)c1`: -0.4%; `CC(OC(=O)c1ccco1)C(=O)Nc1ccc(Cl)cn1` (stereo not drawn): -26.7%.
In the case of `CCc1nc(SCC(=O)N2CCCc3ccccc32)c2oc3ccccc3c2n1`, the inhibition was 0.5%.
Next, `CC1(c2cccc([N+](=O)[O-])c2)CC(C)(C)N(C(=O)c2ccccc2)c2ccccc21` (stereo not drawn): 82.6% (active); `CCOC(=O)N1CCC(N(CCN(C)C)C(=S)Nc2cc(C)cc(C)c2)CC1`: -15.3%; `COc1ccc(CNC(=O)c2ccc(C(C)(C)C)cc2)cc1`: -24.6%.
The result for `O=C(Nc1nc2cc3c(cc2s1)OCCO3)c1cccc(S(=O)(=O)N2CCOCC2)c1` reads 5.8%; that for `CN1c2ccsc2/C(=N/Nc2ccccc2)CS1(=O)=O`, -41.3%; that for `Cc1cc(NC(=O)CCC(=O)N(CC(=O)NC2CCCC2)c2cccc(F)c2)no1`, -29.1%.
The result for `CN(C)c1ccc(/C=C/c2ccc3ccccc3n2)cc1` reads 59.1% (active).
As to `COc1ccc(-c2onc3ccc(Cl)cc23)cc1`, the inhibition was -9.1%.
In the case of `C/C(=N\NC(=O)c1ccoc1C)c1ccc(Br)s1`, the inhibition was 15.3%.
In the case of `Cc1cc(=O)[nH]c(SCC(=O)Nc2ccc(F)c([N+](=O)[O-])c2)n1`, the inhibition is -19.5%.
Turning to `CCCCNC(=S)Nc1ccccc1Cc1ccccc1`, the inhibition was -3.1%.
For the molecule `Nc1ccc(-c2nc3ccc(C(=O)O)cc3s2)cc1`, the inhibition is 89.8% (active).
On to `C=CCN1C(=O)S/C(=C/c2ccc(Sc3nc4ccccc4[nH]3)o2)C1=O`, for which the inhibition was 71.4% (active).
Consider `Cc1nc(NCc2ccco2)c2c3c(sc2n1)CCC3`, for which the inhibition is -54.6%.
As to `COc1ccc(-c2cc(C(=O)N3CCN(S(=O)(=O)c4ccccc4)CC3)[nH]n2)cc1`, the inhibition was 4.3%.
Next, `Cc1ccc(C(=O)n2nc(-c3ccco3)nc2N)cc1`: -20.6%; `Cc1occc1C(=O)Nc1ccc2c(c1)OCCO2`: -15%.
The result for `CN(C(=O)CCN1C(=O)C(C)(C)Nc2ccccc21)c1ccccc1` reads 0.1%; that for `O=C(O)CCCCCN1C(=O)C2CCCCC2C1=O` (stereo not drawn), -26.7%.
The result for `Oc1[nH]c2c(Cl)cc(Cl)cc2c1N=NC(=S)NCC1CCCO1` (stereo not drawn) reads 104% (active).
As to `Oc1cccc(/C=N/Nc2cccc3cccnc23)c1`, the inhibition is -66.8%.
As for `O=CNCCc1nc2ccccc2n1CCc1ccccc1`, the inhibition is 15%.
Next, `Cc1cc(C)cc(NC(=O)C2CCN(S(=O)(=O)c3ccc4c(c3)NC(=O)C(C)S4)CC2)c1` (stereo not drawn): -10.4%.
On to `CCOC(=O)Cc1c(C)nc2c(-c3cccc(Br)c3)c[nH]n2c1=O`, for which the inhibition was 69.7% (active).
The result for `CCc1ccc(N2CN=c3s/c(=C\c4ccccc4)c(=O)n3C2)cc1` reads -13%; that for `CC(C)(C)S(=O)(=O)/C(C#N)=C/c1sccc1C1OCCO1`, -9.6%.
In the case of `O=C(CN1CC[C@@]2(O)CCCC[C@H]2[C@@H]1c1ccc(F)cc1)NCc1ccco1`, the inhibition was -15%.
Next, `NNC(=O)Cn1c(-c2ccccn2)nc2ccccc21`: -10.4%; `C=CCOc1c(Br)cc(/C=C2\SC(=Nc3ccccc3)NC2=O)cc1OC`: -29.6%; `NNC(=O)c1cccn(Cc2cccc(C(F)(F)F)c2)c1=O`: -7.3%.
The result for `O=C(O)CCc1[nH]c2ccccc2c1Sc1ccccc1` reads 2.8%.
For the molecule `CN1CCN(c2ccc(NC(=O)c3ccco3)cc2Cl)CC1`, the inhibition is -46.7%.
Turning to `Cc1cccc(NC(=O)Nc2ccc(C#N)cc2)n1`, the inhibition is 62.7% (active).
Turning to `c1ccc(C(c2nnnn2C2CCCC2)N2CCN(c3nc4ccccc4s3)CC2)cc1` (stereo not drawn), the inhibition was 8.2%.
As to `COC(=O)c1sccc1NC(=O)CSc1ccccc1NS(=O)(=O)c1ccc(Cl)cc1`, the inhibition was 44.2%.
For the molecule `CC(=O)n1cc(N(C(=O)CCl)c2ccc([N+](=O)[O-])cc2)c2ccccc21`, the inhibition was 38.7% (active).
With `CCc1ccc(C2CC(=O)Nc3c2c(=O)nc2c(C)cccn32)cc1` (stereo not drawn), the inhibition is -32.6%.
Next, `Cc1nc2cc(NC(=O)c3ccc(Br)s3)ccc2s1`: -42.5%; `C#CCN1C(=O)C(O)(CC(=O)/C=C/C=C/c2ccccc2)c2ccccc21` (stereo not drawn): 57% (active).
Take `Cc1nsc(Nc2ccc([N+](=O)[O-])cc2)c1C#N`: the inhibition was 60.4% (active).
Next, `COC(=O)c1ccccc1NC(=O)NCc1ccccn1`: -25.3%; `O=C(Nc1ccccc1)c1cc2ccc3ccccc3c2s1`: -10.5%; `O=C(Oc1ccc(Br)cc1C(=S)N1CCOCC1)c1ccc(F)cc1`: -9.9%.
`CC1CC(C)CN(Cc2nc(N)nc(Nc3ccc4ccccc4c3)n2)C1` (stereo not drawn): the inhibition was -11.4%.
Next, `N#C/C(=C(/O)c1ccc([N+](=O)[O-])cc1)c1nc2ccccc2[nH]1`: 3.7%; `CC(C)(C)OC(=O)CN1c2cccc3cccc(c23)S1(=O)=O`: -5.8%; `C=C(C)CNC(=O)c1ccc(OC2CCN(S(=O)(=O)N(C)C)CC2)cc1`: -27.4%.
`Cc1cc(C)cc(C(=O)NC2CC(C)(C)NC(C)(C)C2)c1`: the inhibition was -11.3%.
